Data from the supplement of paper PMC3334620.
The full ranking holds about 33,000 sequences; the median of “E-score (-0.5 to 0.5)” is about -0.041, and the highest 2% start at about 0.37. The full list was thinned out, with the highest values kept by preference.

These sequences were tested against T1, Ecm22 (UniProt Q05958) (assay: PBM E-score (8-mer binding enrichment) (E-score (-0.5 to 0.5)); higher = stronger / more preferred TF binding). Conditions: protein concentration: 200 nM; construct: GST-full length.
T1 sequence: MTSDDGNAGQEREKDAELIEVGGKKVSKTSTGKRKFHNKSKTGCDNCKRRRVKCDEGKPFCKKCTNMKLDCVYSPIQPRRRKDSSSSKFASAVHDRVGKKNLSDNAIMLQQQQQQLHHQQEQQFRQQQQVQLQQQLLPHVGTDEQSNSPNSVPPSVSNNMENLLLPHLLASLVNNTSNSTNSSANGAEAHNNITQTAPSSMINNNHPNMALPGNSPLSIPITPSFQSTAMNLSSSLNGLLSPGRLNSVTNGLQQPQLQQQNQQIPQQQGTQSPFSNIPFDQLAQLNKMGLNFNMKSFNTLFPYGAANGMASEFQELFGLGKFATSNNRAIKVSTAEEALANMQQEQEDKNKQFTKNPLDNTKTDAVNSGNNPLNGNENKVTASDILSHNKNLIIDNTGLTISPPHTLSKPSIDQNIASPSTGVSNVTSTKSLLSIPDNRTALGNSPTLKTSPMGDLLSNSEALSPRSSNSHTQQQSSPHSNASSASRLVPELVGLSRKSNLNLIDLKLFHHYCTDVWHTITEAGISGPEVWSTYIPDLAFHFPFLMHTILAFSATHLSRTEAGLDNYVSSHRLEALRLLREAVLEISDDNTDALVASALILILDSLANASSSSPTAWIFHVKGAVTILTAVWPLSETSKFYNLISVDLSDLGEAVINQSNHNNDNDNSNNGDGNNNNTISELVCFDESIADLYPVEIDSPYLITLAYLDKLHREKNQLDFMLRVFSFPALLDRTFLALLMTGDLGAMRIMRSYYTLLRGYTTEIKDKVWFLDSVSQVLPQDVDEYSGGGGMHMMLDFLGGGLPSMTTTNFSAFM
Procedure: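 Universal 'all 10-mer' protein binding microarrays (Agilent AMADID 015681) probed with GST-tagged S. cerevisiae TFs (full-length or DBD) made by in vitro transcription/translation (PURExpress), about 100-200 nM. Bound TF was detected with fluorescent anti-GST. Each ungapped 8-mer (which stands for itself and its reverse complement) is scored by the PBM enrichment score (E-score), a modified Wilcoxon-Mann-Whitney statistic from -0.5 to +0.5, computed with the Universal PBM Analysis Suite. Scale: above 0.35 generally sequence-specific binding.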

Sequence	PBM E-score
AGTCGTTA	0.273
ATTTATAC	0.401
CGCGCGGC	0.225
AATCTCGT	0.386
GCGACGCA	0.173
CTTTTTTA	-0.19
GGAGTGCA	0.0316
ACCGTATA	0.459
AACAACTT	-0.092
CGAACGCC	0.0398
ATTAAACA	-0.163
CGGACTGC	-0.0684
CCGAACGA	0.357
ATACGATA	0.458
AACATACT	0.0945
GCACGGGA	0.0895
AGTACGGA	0.288
CCGACGCA	0.00712
ATCATCTC	0.0439
ACGTATAT	0.371
CAACGAGG	0.343
CCTCCTTA	0.032
TCGGTTAA	0.387
ATTCTATA	-0.00057
GAGTACGA	0.426

Sequence	PBM E-score
ACGAGGTA	0.413
AAGACCTC	-0.2
ACACGAGT	0.24
GCGGCACC	-0.0132
GACGAGCA	0.0907
CCGACCTA	0.0401
ATCTTTGA	-0.00074
AACATACG	0.373
GAACGACC	0.451
CTCGCTCA	0.358
TCACTCGA	0.163
GTACGCGA	0.327
GCTACGAC	0.426
GGAAAATA	0.0993
AAAGGTCG	0.00556
CGTTAAGA	0.222
GCCCGTAC	0.396
AGCTGTAT	-0.124
CCACCGGG	-0.108
ACTACGAA	0.25
GATCGGGA	0.0412
CATATCCA	-0.0799
CTCGTTGA	0.277
CATTAGGG	-0.168
CTCCCTCA	-0.162

Sequence	PBM E-score
GCCGTAAA	0.366
GCAGGACA	-0.0743
GATACAAA	0.163
CCTAAACG	0.407
GCACGACC	-0.219
CTTACGCA	0.0308
CTAATGAG	-0.0357
AGCTAACA	-0.248
ACGGTCAA	0.297
CGATCAGC	0.09
ACCCGAAA	0.14
AACGAAGC	0.437
CCCTCGTC	0.119
ATCTGCGG	-0.00985
CGTACCTC	0.435
CGTAGCGC	0.273
GGTCGTAA	0.417
CCTAACAC	0.0728
CGTCGTAC	0.486
AACGACAG	0.412
ATGTCGTC	0.0394
CTTACGAA	0.391
AGAGTCAG	-0.111
ACGAGAAG	0.313
GGCTACCA	-0.2

Sequence	PBM E-score
AAGGAACT	-0.0399
GAGAACGA	0.422
CACTGTCG	0.109
GATACTTA	-0.131
GCGAACAC	0.0536
GCGAGGAC	0.0393
TAACGAGA	0.369
CAAACGGA	0.202
CAGTCGTA	0.418
GGTTCGAA	0.182
CCGTAGAA	0.122
ACGAGCCA	0.404
GAACGGAC	0.279
GAACTCCC	0.178
TACGAACA	0.452
ATCAACCA	-0.154
CGTAAAGC	0.348
ACAACCGA	0.26
GCACGTTA	0.0282
ACTTTCCA	-0.205
GTAAACGA	0.485
AAATCTGA	-0.168
TCGAACCA	-0.029
GACGCAAA	0.114
CCGGTACA	0.0868

Sequence	PBM E-score
CTCCTTCC	-0.152
GACGTTTA	0.303
CAGGAAAA	-0.019
GCACGAAC	0.222
ACTATACT	0.144
AGTATAGA	0.16
ATATAGGC	-0.00233
GTCGTTAA	0.427
CGAAACGA	0.424
TGTACCAA	0.036
GACCGTAC	0.362
CGTACTAA	0.341
ACGAGCCC	0.365
GACAGGCA	-0.0606
CTTCTAAA	-0.0244
AGGCTTTA	-0.133
AAAGAAGT	-0.0866
CACGACAG	0.0642
GTTAACGA	0.408
CGTTCCTC	0.452
GTAAACCA	0.0466
GTACGAGA	0.482
ATACGTAA	0.278
GATTTCCA	-0.146
CCACAAGA	-0.185

Sequence	PBM E-score
AGTGGGCG	-0.167
CCGCTTTC	-0.0554
ACCACTGC	-0.25
ATCGCATA	0.289
GCTGCCTA	-0.101
AGTACGCC	-0.0213
ACGCCCAC	-0.181
CTCAACAG	-0.193
TAACGACA	0.352
AGACGAAA	0.194
TGAAAAAA	-0.0832
ACGCGGTG	-0.00032
AGTCCGAA	0.0505
CAATTCGC	0.0698
TACGAATA	0.43
AACGAGCC	0.442
GGCACCGA	-0.0384
GGTCGTGA	-0.0346
CCGGTCAC	-0.0785
ACACTCCT	-0.163
AGTACCAA	-0.119
GGACGGAA	-0.0866
ACGAACAG	0.282
ATCGTTCG	0.373
ATCGGTTA	0.362

Sequence	PBM E-score
CCGTACAC	0.33
ATTTCGTC	0.0861
ATTTACGC	0.0401
CCCTCTCC	-0.358
AAAACTCG	0.182
AATAAACG	0.41
AAAAACGA	0.323
GTGTATAA	-0.026
AACCGGAG	-0.0216
AGTATACG	0.433
AATTTACG	0.303
CGTTCGTC	0.314
AGCTCAAC	-0.0198
CTCTTAAC	0.0664
GCGAACTA	0.114
AGCGATTC	0.12
ATCTCGAG	-0.0735
AATACGCT	0.121
AGTTGAAC	0.0747
ATAAGCCC	-0.136
GACGAAAA	0.196
GGCCCGGA	-0.142
